This note sets out measurements from PubChem BioAssay (NCATS).

Each structure is given as a SMILES string. Records with an inconclusive call do not appear. A call without a number means that no potency is given here. Active and inactive are the calls of the source. Calls follow the shape of the dose curve; as a rule, active = well fitted inhibition curve with a large enough effect; inconclusive = small, poorly fitted or top-dose-only effect, or effect the other way; inactive = flat fitted curve, though single readings scatter.

The test is described as follows: qHTS for Inhibitors of Plasmodium falciparum (CP250) proliferation (AID 504320). The conditions noted are these: P. falciparum CP250 in erythrocytes, SYBR Green DNA, 72 h; series mostly up to 6.7 µM. The source says:
Plasmodium falciparum is a virulent malarial parasite that kills 1-2 million people worldwide each year. Malaria not only inflicts tremendous suffering and morbidity on the human population, but has dramatically influenced the course of civilization with profound sociological and economic implications (Shah, S. 2010). Transmitted by mosquitoes, the sporozoite form of the parasite enters the blood stream to infect hepatocytes, where they become merozoites that infect red blood cells (erythrocytes). Within erythrocytes, merozoites begin a […] cycle of growth and division, after which the parasite is released to infect new red blood cells. Gametocytes, which form within erythrocytes as well, circulate in the bloodstream and are ingested by the mosquito, thereby completing the life cycle (see CDC website). To profile malarial lines for differential chemical responses and to identify inhibitors of malarial growth, an assay that measures P. falciparum growth and replication within erythrocytes was employed. This assay uses a DNA binding fluorescent dye (SYBR Green) to detect parasite DNA following cell lysis. Because mature erythrocytes lack DNA, only Plasmodium-derived DNA is detected. The P. falciparum line cp250, derived from a malarial isolate from Cambodia, (Mu, J., et al. 2010) was added to the panel of lines, Dd2, HB3, 7G8 and GB4 in this study. Laboratory of Assay Development and Screening Technology [ADST] and NIH Chemical Genomics Center [NCGC] Boston University, Chemistry Department, Center for Chemical Methodology and Library Development [CMLD-BU] NIH National Institute of Allergy and Infectious Diseases [NIAID]
ADST Assay Protocol Summary: The 1536-well SYBR Green viability assay was based on the method of Bennett et al (2004) and described previously in 1536-well format (Yuan J., et al. 2009). For screening 3 ul culture medium was dispensed into 1536 well black clear bottom plates (Aurora Biotechnologies) using a Multidrop Combi (Thermo Fisher Scientific Inc.), 23 nL compounds in DMSO were added by a pin transfer (Cleveland, P.H. and Koutz, P.J, 2005) using a pin tool-based delivery system (Kalypsys), and 5 ul of erythrocytes infected with P. falciparum one of five lines (cp250, Dd2, HB3, 7G8 or GB4, 0.3% parasitemia, 2.5% hematocrit final concentration) were added. The plates were incubated at 37C in a humidified incubator in 5% CO2 for 72 h, and 2 ul lysis buffer (20 mM Tris HCl, 10 mM EDTA, 0.16% saponin, 1.6% triton X, 10X SYBR Green I (supplied as 10,000X final concentration by Invitrogen) was added to each well. The plates were mixed for 25 sec with gentle shaking and incubated overnight at room temperature in the dark. The following morning, fluorescence intensity at 485(14) nm excitation and 535(25) nm emission wavelengths was measured on an EnVision (Perkin Elmer) plate reader. Plate reads were normalized relative to the control inhibitor (0.29 uM artemisinin) and vehicle (DMSO) wells present on each plate and then corrected by an algorithm using vehicle-only control plates at the beginning and end of the compound plate stack. References Shah, S. (2010). The Fever: how malaria has ruled humankind for 500,000 years. New York, Sarah Crichton Books. CDC web site, http://www.cdc.gov/malaria/about/biology/index.html Mu, J., Myers, R.A., Jiang, H., Liu, S., Ricklefs, S., Waisberg, M., Chotivanich, K., Wilairatana, P., Krudsood, S., White, N.J., et Plasmodium falciparum genome-wide scans for positive selection, recombination hot spots and resistance to antimalarial drugs Nature Genetics 2010, 42, pp 268-271 Bennett TN, Paguio, M., Gligorijevic, B., Seudieu, C., Kosar, A. D., Davidson, E., and Roepe, P. D. Novel, rapid, and inexpensive cell-based quantification of antimalarial drug efficacy Antimicrobial Agents Chemother. 2004, 48(5): pp 1807-10 Yuan J, Johnson RL, Huang RL, Wichterman J, Jiang HY, Hayton K, Fidock DA, Wellems TE, Inglese J, Austin CP, Su XZ. […]
(In general: qHTS replaces the single test concentration by a dilution series.)
Take `COc1cccc([C@H]2NC(=O)CC=C[C@H](C)[C@@H](c3cccc(OC)c3)NC(=O)CC=C[C@H]2C)c1`: the Potency result was “inactive”. With `CCCNC(=O)CC1OC(C2CCCCC2)Cc2ccccc21` (stereo not given) the entry was “inactive”. With `CCOC(=O)CN1C(=O)NC(CCc2ccccc2)C(C(C)=O)=C1C` (stereo not given) the entry was “inactive”. The result for `C=C(C(C)=O)C(O)c1ccc(C(F)(F)F)cc1` (stereo not given) reads “inactive”; that for `CN1c2ccccc2[C@@]2(O)C(=O)[C@@]1(C)[C@@H]1CCC=C[C@H]12`, “inactive”; that for `CC(C)CON=C1C[C@@H](O)[C@@H](O)[C@@H]2[C@H]3C(=O)N(C4CCCCC4)C(=O)[C@@H]3CC[C@@H]12`, “inactive”. For the molecule `COC(=O)CCCC1=CC2=CC(=O)C(C)(OC(=O)c3cccs3)C(=O)C2=CN1c1ccc(OC)cc1` (stereo not given), the Potency entry is “inactive”. On to `C=CCN1c2ccccc2[C@]23C[C@@H](C(=O)OC)N(C(=O)OCC)C2=NC(C(=O)OC)=C(C(=O)OC)[C@H]13`, for which the Potency entry was “inactive”.

`C#CCN1C(=O)CC[C@@]23C1=NC(C(=O)OC)=C(C(=O)OC)[C@@H]2N(CC=C(C)C)c1ccccc13`: the Potency entry was “inactive”. The result for `CC(=CC[Si](C)(C)C)CCC=O` reads “inactive”. Consider `COc1ccc(O[C@H]2C=C[C@@H](c3ccccc3)O[C@H]2COC(=O)CCC(C)=NO[C@@H]2O[C@H](COC(C)=O)[C@@H](OC(C)=O)[C@H](OC(C)=O)[C@@H]2OC(C)=O)cc1`, for which the Potency entry is “inactive”. `C[C@H]1CC[C@H]2C(=O)N(Cc3ccc(Cl)cc3)C[C@H](O)CN2[C@H]1c1ccc(Br)cc1`: the Potency entry is “inactive”. The result for `CCCC[C@@H]1CN2[C@H](c3ccc(Br)cc3)[C@H](C)CC[C@H]2C(=O)O1` reads “inactive”. Turning to `O=P1(O)Oc2c(c(-c3ccccc3)cc3ccc4ccccc4c23)-c2c(-c3ccccc3)cc3ccc4ccccc4c3c2O1`, the Potency result was “inactive”.

In the case of `COC(=O)c1cc(C(=O)OC)n2c(C)cc3ccccc3c12`, the Potency result was “inactive”.

`COc1ccc2c(c1)O[C@H](c1ccc3c(c1)OCO3)[C@@H](OC(=O)Nc1cc(OC)c(OC)c(OC)c1)C2=O`: the Potency entry was “inactive”. As to `CCN1C(=O)[C@@H]2[C@H]3[C@H](O)[C@H](O)CC(=NOC[C@H]4O[C@H](c5ccccc5)C=C[C@H]4Oc4ccc(OC)cc4)[C@@H]3CC[C@H]2C1=O`, the Potency entry is “inactive”. Take `COC(=O)[C@@]1(Cc2ccccc2-c2ccco2)C=C[C@H](C)[C@@H](c2ccccc2)N1C(=O)C(F)(F)F`: the Potency entry was “inactive”. With `C=CC[C@@H]1C=C[C@H](ON=C(C)CCN2CCc3nc(CC)c(CC)cc3C2)[C@H](CO)O1` the entry was “inactive”; with `COc1cccc([C@@H]2Oc3ccc(OC)cc3C(=O)[C@@H]2OC(=O)N[C@H]2CCCc3ccccc32)c1`, “inactive”; with `C[C@H]1C[C@@H](C)O[C@@]2(C1)C(=O)N(Cc1ccccc1C(F)(F)F)c1ccccc12`, “inactive”. With `C=CCN1c2ccccc2[C@]23C[C@@H](C(=O)OC)N(C(=O)c4cccs4)C2=NC(C(=O)OC)=C(C(=O)OC)[C@H]13` the entry was “inactive”; with `CCOC(=O)NN=C1C[C@@H](O)[C@@H](O)[C@@H]2[C@H]3C(=O)N(C4CCCCC4)C(=O)[C@@H]3CC[C@H]12`, “inactive”; with `C#CCCCON=C1C[C@@H](O)[C@H](O)[C@H]2[C@@H]3C(=O)N(c4ccc(F)cc4F)C(=O)[C@@H]3CC[C@@H]12`, “inactive”. With `COc1cccc(CC(=O)N2CCc3nc(COc4ccccc4)c4c(c3C2)CO[C@@H](C)C4)c1` the entry was “inactive”; with `C=CCC(Nc1ccc(OC)cc1)C(=O)OCC` (stereo not given), “inactive”; with `COC(=O)C(Cc1cc(Br)c(OC)c(Br)c1O)=NO`, “inactive”.

As to `COC(=O)[C@@H]1[C@@H](c2ccccc2)NC(=O)N(Cc2ccccc2)[C@@H]1C`, the Potency result is “inactive”. Take `COC(=O)N[C@@H](c1cccc(F)c1)C(C(C)=O)C(=O)OC` (stereo not given in full): the Potency result is “inactive”.

With `C[C@H]1CCCC(=O)N[C@@H](c2ccccc2)[C@@H](C)CCCC(=O)N[C@@H]1c1ccccc1`, the Potency result was “inactive”. With `CC1(OC(=O)c2ccc(Cl)nc2)C(=O)Cc2cc(-c3ccsc3)ncc2C1=O` (stereo not given) the entry was “inactive”; with `C=CCN(C)C1=NC(c2ccccc2)C(C(=O)OC)=C(C)N1CCOC` (stereo not given), “inactive”; with `CC(C)=NOCc1ccc(-c2cn([C@@H]3COC[C@@H]3O)nn2)cc1`, “inactive”.

Regarding `C=CCOC(=O)N[C@H](c1cccc(C(F)(F)F)c1)C(C(C)=O)C(C)=O`, the Potency entry is “inactive”. With `COC(=O)[C@@H](O)CC[C@@H](C)Cc1c(OC)c(OC)c(C)c(OC)c1OC` the entry was “inactive”; with `COc1ccc(-c2nc3c(c4c2C[C@H](c2ccccc2)OC4)CN(C(=O)c2cccnc2)CC3)c(C)c1`, “inactive”; with `CC(=O)C1=C(C)N(Cc2ccccc2)C(=O)NC1c1ccc(Br)cc1` (stereo not given), “inactive”. The result for `COC(=O)CC=C[C@@H](C)[C@H](OC)c1cc(OC)ccc1Br` reads “inactive”. With `C=C(C(C)=O)C(O)c1ccc(Cl)cc1` (stereo not given) the entry was “inactive”; with `C[C@H]1CC[C@H]2C(=O)NC[C@H](O)CN2[C@H]1c1ccc(Br)cc1`, “inactive”.
